# From the supplement of paper PMC10849652
# Of roughly 8,800 targets only a part is listed; those with a hit were picked by preference. About 0.5% of all pairs of compound and target were hits. Unmarked numbers belong to inactive results.
# What was measured:
# Assay in all cases: log2 fold change, soluble protein after heating vs DMSO (PISA); higher = thermal stabilisation; K562 lysate, 10 uM; active = over 0.2 and 3.5 SD of the protein, either way, in both replicates (recomputed)
# lapatinib = compound: CS(=O)(=O)CCNCc1ccc(-c2ccc3ncnc(Nc4ccc(OCc5cccc(F)c5)c(Cl)c4)c3c2)o1 [lapatinib]
# Summary of the method: (§1)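 Quantification was by TMTpro 16plex LC-MS/MS with equalised channel sums, applied to the supernatant after 21,000xg for 90 min. Samples were crude K562 extract at 1 mg/mL protein in PBS pH 7.4 with 1 mM MgCl2, treated with 10 μM compound for 30 min, heated for 3 min across 48°C-58°C, pooled and brought to 0.5% NP-40 at 4°C. Values are log-two fold changes in thermal stability relative to solvent controls, from duplicates.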
# pictilisib = compound: CS(=O)(=O)N1CCN(Cc2cc3nc(-c4cccc5[nH]ncc45)nc(N4CCOCC4)c3s2)CC1 [pictilisib]
# Summary of the method: as §1
# crizotinib = compound: C[C@@H](Oc1cc(-c2cnn(C3CCNCC3)c2)cnc1N)c1c(Cl)ccc(F)c1Cl [crizotinib]
# Summary of the method: as §1
# [1] = compound: C[C@H](C1=CC=C(C=C1)C(=O)NC2=C3C=CNC3=NC=C2)N
# Summary of the method: as §1
# duvelisib = compound: C[C@H](Nc1ncnc2nc[nH]c12)c1cc2cccc(Cl)c2c(=O)n1-c1ccccc1 [duvelisib]
# Summary of the method: as §1
# gandotinib = compound: Cc1cc(Nc2cc(CN3CCOCC3)c3nc(C)c(Cc4ccc(Cl)cc4F)n3n2)n[nH]1 [gandotinib]
# Summary of the method: as §1
# tozasertib = compound: Cc1cc(Nc2cc(N3CCN(C)CC3)nc(Sc3ccc(NC(=O)C4CC4)cc3)n2)n[nH]1 [tozasertib]
# Summary of the method: as §1
# doramapimod = compound: Cc1ccc(-n2nc(C(C)(C)C)cc2NC(=O)Nc2ccc(OCCN3CCOCC3)c3ccccc23)cc1 [doramapimod]
# Summary of the method: as §1
# bafetinib = compound: Cc1ccc(NC(=O)c2ccc(CN3CC[C@H](N(C)C)C3)c(C(F)(F)F)c2)cc1Nc1nccc(-c2cncnc2)n1 [bafetinib]
# Summary of the method: as §1
# [2] = compound: Cc1cccc(CC(=O)N2CCc3c2ccc(-c2cn(C)c4ncnc(N)c24)c3F)n1
# Summary of the method: as §1
# nilotinib = compound: Cc1cn(-c2cc(NC(=O)c3ccc(C)c(Nc4nccc(-c5cccnc5)n4)c3)cc(C(F)(F)F)c2)cn1 [nilotinib]
# Summary of the method: as §1
# [3] = compound: Cc1nc(Nc2n[nH]c3c2CN(C(=O)N[C@H](CN(C)C)c2ccccc2)C3(C)C)c2sccc2n1
# Summary of the method: as §1
# dasatinib = compound: Cc1nc(Nc2ncc(C(=O)Nc3c(C)cccc3Cl)s2)cc(N2CCN(CCO)CC2)n1 [dasatinib]
# Summary of the method: as §1
# [4] = compound: Cc1ncc(-c2ccnc(Nc3ccc(S(C)(=O)=O)cc3)n2)n1C(C)C
# Summary of the method: as §1
# [5] = compound: Cn1cc(-c2ccc3c(c2)CCN3C(=O)Cc2cccc(C(F)(F)F)c2)c2c(N)ncnc21
# Summary of the method: as §1
# quisinostat = compound: Cn1cc(CNCC2CCN(c3ncc(C(=O)NO)cn3)CC2)c2ccccc21 [quisinostat]
# Summary of the method: as §1
# tipifarnib = compound: Cn1cncc1[C@@](N)(c1ccc(Cl)cc1)c1ccc2c(c1)c(-c1cccc(Cl)c1)cc(=O)n2C [tipifarnib]
# Summary of the method: as §1
# [6] = compound: NC(=O)Nc1cc(-c2cccc(F)c2)sc1C(=O)N[C@H]1CCCNC1
# Summary of the method: as §1
# [7] = compound: NC(=O)c1cnc(N[C@@H]2CCCC[C@@H]2N)nc1Nc1cccc(-n2nccn2)c1
# Summary of the method: as §1
# [8] = compound: NC1(c2ccc(-c3nc4ccn5c(=O)[nH]nc5c4cc3-c3ccccc3)cc2)CCC1
# Summary of the method: as §1
# Sequence of UniProt Q9NP73 (Q9NP73 whole entry, looked up): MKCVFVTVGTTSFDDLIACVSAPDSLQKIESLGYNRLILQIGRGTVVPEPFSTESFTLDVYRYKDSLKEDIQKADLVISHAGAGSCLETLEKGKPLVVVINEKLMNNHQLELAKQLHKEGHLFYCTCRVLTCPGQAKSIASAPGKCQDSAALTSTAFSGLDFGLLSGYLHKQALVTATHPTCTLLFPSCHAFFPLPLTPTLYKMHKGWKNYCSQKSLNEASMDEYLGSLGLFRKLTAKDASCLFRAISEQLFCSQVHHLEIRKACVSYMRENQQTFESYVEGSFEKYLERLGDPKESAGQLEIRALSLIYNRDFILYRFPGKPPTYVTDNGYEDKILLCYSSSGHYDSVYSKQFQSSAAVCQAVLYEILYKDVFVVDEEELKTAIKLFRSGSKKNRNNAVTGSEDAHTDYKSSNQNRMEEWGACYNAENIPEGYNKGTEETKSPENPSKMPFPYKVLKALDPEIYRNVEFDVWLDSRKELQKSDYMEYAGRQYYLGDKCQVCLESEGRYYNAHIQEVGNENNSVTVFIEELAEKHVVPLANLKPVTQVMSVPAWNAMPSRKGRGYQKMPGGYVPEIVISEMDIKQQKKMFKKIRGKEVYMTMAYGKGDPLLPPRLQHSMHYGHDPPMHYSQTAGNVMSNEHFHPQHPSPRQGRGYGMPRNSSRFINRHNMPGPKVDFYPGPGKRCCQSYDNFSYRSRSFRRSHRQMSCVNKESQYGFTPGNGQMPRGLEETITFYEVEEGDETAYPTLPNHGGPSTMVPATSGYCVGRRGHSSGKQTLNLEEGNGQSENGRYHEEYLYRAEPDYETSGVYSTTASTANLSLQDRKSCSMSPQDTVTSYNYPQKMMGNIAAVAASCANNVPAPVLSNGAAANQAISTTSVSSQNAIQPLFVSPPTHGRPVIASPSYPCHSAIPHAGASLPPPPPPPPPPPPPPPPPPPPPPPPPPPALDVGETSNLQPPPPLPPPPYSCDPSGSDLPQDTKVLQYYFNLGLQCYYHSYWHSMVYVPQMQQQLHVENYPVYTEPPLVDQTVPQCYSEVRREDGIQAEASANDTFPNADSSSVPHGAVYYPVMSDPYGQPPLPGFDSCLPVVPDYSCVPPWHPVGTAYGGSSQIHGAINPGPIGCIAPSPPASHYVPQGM
# Sequence of UniProt Q9NWX5 (Q9NWX5 whole entry, looked up): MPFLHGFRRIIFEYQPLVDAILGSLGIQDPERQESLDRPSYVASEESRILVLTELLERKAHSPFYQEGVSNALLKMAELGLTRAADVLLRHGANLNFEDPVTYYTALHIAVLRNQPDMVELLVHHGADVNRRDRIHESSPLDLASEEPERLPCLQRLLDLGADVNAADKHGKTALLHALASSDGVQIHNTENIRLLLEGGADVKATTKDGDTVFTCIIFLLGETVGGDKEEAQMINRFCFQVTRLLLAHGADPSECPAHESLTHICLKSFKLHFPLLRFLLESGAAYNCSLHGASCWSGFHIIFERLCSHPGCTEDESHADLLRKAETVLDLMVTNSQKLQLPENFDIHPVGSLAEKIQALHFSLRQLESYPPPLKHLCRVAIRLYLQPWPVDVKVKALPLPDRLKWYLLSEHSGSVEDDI
# Sequence of UniProt O43823 (O43823 whole entry, looked up): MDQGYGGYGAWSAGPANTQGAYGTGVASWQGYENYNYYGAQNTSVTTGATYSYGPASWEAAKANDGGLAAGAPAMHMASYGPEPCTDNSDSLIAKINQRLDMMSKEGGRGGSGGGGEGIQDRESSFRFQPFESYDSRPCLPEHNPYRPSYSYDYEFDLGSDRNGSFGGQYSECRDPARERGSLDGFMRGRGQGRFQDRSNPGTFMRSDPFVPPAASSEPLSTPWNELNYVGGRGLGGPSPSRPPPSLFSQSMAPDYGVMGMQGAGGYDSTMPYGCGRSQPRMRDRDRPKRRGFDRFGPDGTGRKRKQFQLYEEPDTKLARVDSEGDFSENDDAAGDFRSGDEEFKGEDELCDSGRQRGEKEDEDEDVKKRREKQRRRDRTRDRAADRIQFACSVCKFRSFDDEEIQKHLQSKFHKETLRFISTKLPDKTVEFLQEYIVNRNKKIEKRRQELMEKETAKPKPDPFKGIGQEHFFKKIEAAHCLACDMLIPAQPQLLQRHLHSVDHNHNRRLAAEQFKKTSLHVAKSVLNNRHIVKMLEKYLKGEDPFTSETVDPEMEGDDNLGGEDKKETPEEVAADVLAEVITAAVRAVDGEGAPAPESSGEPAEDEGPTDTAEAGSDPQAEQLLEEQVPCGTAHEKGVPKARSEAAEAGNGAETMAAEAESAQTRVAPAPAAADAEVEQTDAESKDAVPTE
# Sequence of UniProt P40616 (P40616 whole entry, looked up): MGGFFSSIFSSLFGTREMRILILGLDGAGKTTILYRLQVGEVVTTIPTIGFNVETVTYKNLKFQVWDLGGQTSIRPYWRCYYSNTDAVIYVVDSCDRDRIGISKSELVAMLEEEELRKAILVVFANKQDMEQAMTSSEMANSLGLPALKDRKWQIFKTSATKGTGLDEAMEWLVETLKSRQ
# Sequence of UniProt Q9UJX3 (Q9UJX3 whole entry, looked up): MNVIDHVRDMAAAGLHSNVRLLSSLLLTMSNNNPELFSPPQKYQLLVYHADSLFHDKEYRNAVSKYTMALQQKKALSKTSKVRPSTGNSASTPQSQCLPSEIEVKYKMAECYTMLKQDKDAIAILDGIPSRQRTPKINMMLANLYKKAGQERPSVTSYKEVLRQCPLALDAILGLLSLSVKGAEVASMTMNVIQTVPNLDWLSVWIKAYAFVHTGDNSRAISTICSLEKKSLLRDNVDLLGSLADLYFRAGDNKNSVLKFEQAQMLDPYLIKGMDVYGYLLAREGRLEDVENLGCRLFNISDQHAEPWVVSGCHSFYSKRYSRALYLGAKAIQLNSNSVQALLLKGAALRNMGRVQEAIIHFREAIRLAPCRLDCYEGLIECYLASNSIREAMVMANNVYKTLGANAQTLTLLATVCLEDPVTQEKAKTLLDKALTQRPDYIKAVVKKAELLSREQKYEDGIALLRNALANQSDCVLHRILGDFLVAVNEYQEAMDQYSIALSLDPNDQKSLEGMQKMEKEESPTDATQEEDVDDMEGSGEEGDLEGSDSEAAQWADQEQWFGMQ
# Sequence of UniProt Q02252 (Q02252 whole entry, looked up): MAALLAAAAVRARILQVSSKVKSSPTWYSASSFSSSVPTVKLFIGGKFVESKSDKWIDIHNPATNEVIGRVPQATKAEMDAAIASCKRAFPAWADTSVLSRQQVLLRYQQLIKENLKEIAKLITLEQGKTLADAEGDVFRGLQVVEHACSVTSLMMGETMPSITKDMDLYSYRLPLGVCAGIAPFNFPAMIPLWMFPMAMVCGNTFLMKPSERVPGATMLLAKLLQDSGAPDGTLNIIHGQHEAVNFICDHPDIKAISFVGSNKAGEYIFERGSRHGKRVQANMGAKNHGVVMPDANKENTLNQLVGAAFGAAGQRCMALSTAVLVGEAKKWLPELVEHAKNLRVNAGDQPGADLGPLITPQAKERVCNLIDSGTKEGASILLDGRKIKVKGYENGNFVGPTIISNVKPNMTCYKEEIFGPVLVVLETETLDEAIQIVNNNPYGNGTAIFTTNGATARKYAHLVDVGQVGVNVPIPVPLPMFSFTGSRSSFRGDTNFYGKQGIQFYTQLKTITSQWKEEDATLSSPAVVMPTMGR
# Sequence of UniProt Q16186 (Q16186 whole entry, looked up): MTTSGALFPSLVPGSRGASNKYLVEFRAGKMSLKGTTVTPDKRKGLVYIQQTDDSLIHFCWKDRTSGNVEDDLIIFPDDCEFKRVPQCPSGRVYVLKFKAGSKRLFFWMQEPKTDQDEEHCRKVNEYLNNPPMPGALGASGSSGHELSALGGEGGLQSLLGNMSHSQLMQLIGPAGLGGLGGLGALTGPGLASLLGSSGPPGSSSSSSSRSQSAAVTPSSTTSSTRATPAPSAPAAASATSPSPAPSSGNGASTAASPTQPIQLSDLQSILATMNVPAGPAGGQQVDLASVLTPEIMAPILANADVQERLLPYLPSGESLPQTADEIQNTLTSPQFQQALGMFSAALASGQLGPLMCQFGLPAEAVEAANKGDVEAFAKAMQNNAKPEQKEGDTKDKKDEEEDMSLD
# Sequence of UniProt P00568 (P00568 whole entry, looked up): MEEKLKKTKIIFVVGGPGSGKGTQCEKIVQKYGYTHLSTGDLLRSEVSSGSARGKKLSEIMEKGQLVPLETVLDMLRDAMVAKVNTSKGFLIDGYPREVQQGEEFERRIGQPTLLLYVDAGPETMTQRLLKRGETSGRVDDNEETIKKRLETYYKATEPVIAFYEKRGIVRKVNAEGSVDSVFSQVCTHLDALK
Target,log2 fold change (lapatinib),log2 fold change (pictilisib),log2 fold change (crizotinib),log2 fold change [1],log2 fold change (duvelisib),log2 fold change (gandotinib),log2 fold change (tozasertib),log2 fold change (doramapimod),log2 fold change (bafetinib),log2 fold change [2],log2 fold change (nilotinib),log2 fold change [3],log2 fold change (dasatinib),log2 fold change [4],log2 fold change [5],log2 fold change (quisinostat),log2 fold change (tipifarnib),log2 fold change [6],log2 fold change [7],log2 fold change [8]
ALDH6A1 (UniProt Q02252),-0.04,-0.028,-0.023,-0.032,0.073,-0.033,0.021,-0.017,0.122,-0.001,-0.053,0.161,-0.144,-0.022,0.06,-0.027,-0.026,0.018,-0.038,-0.013
AK1 (UniProt P00568),-0.027,-0.011,0.091,0.285 (active),-0.001,-0.118,0.023,-0.037,0.06,-0.189,0.023,0.008,-0.038,0.015,0.011,0.118,0.056,0.004,0.003,0.009
ASB6 (UniProt Q9NWX5),-0.04,-0.029,0.01,0.093,0.008,-0.065,-0.159,0.004,-0.055,-0.028,-0.024,0.01,0.01,0.029,-0.025,-0.002,0.041,-0.01,0.016,0.08
ALG13 (UniProt Q9NP73),0.017,-0.002,-0.12,-0.075,0,0.044,-0.091,-0.015,-0.025,0.127,0.089,-0.012,-0.044,0.218,0,-0.067,-0.036,-0.004,0.028,-0.009
AKAP8 (UniProt O43823),0.008,-0.126,0.023,0.035,0.022,0.003,0.017,-0.071,-0.119,0.039,-0.3 (active),0.039,0.01,-0.001,0.006,-0.075,0.025,0.084,0.022,0.059
ADRM1 (UniProt Q16186),-0.009,-0.012,-0.05,0.019,0.03,-0.014,-0.019,0.042,0.006,0.02,0.002,-0.006,-0.063,0.015,-0.003,-0.102,-0.017,0.011,0.008,-0.003
ARL1 (UniProt P40616),0.001,0.051,-0.028,-0.056,0.001,0.159,0.004,0.228 (active),-0.027,0.096,0.092,-0.074,0.026,-0.118,-0.016,-0.082,-0.268,0.01,-0.001,0.005
ANAPC7 (UniProt Q9UJX3),-0.017,0.002,-0.029,-0.009,-0.018,-0.042,-0.019,0.023,-0.036,0.002,-0.004,-0.006,-0.004,0.008,0.02,-0.054,-0.019,0.03,0,-0.018
